Experimental data taken from PubChem BioAssay (Tox21).
Records with an inconclusive call do not appear. Entries that show only a call come without a potency. Calls of active or inactive are those of the source. Unless noted, calls follow the shape of the dose curve; as a rule, active = well fitted curve in the direction sought with a large enough effect in the repeat runs; inconclusive = weak or mixed curves; inactive = no such curve, though single readings can be large; an effect the other way counts as inactive or inconclusive.

Legend:
[1] = qHTS assay to identify small molecule that activate the aryl hydrocarbon receptor (AhR) signaling pathway - cell viability counter screen (AID 743086); settings: HepG2-AhR-luc viability, CellTiter-Fluor, 24 h; series mostly up to 70.3 µM;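 also: HepG2 liver cells carrying the AhR DRE luciferase reporter; nearly all actives have a fitted effect of over 45% in size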
Summary of the method: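 HepG2-AhR-luc (HG2L7.5c1) cells, 4000/well, treated 24 h at 37 C with compound; viability measured as CellTiter-Fluor fluorescence after 30 min in the same wells as the luciferase read.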

[2] = qHTS assay to identify small molecule antagonists of the peroxisome proliferator-activated receptor gamma (PPARg) signaling pathway - cell viability counter screen (AID 743194); settings: PPARg-bla HEK293H viability, CellTiter-Glo luminescence, 17 h, co-treated with 50 nM rosiglitazone; series mostly up to 62.6 µM; also: nearly all actives have a fitted effect of over 55% in size; also: potency is read from the fitted curve at half-maximal effect
Summary of the method: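 Cytotoxicity counter screen in PPARg-bla HEK293H cells, same wells as reporter assay. Compounds plus 50 nM rosiglitazone (final) for 17 h at 37 C, then viability read by CellTiter-Glo luminescence.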

[3] = qHTS assay for small molecule agonists of the antioxidant response element (ARE) signaling pathway - cell viability counter screen (AID 743203; calls by dose curve; also: nearly all actives have a fitted effect of over 55% in size; also: potency is read from the fitted curve at half-maximal effect); settings: ARE-bla HepG2 viability, CellTiter-Glo luminescence, 16 h; series mostly up to 73.3 µM
Summary of the method: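 Viability counter screen: stably transfected ARE-bla HepG2 line, 16 hrs compound exposure at 37C/5% CO2, ATP-based CellTiter-Glo luminescence measured in the reporter wells.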

[4] = qHTS assay for small molecule activators of the heat shock response signaling pathway - cell viability counter screen (AID 743209); settings: HSE-bla HeLa viability, CellTiter-Glo luminescence, 5 h; series mostly up to 62.6 µM; also: nearly all actives have a fitted effect of over 50% in size
Summary of the method: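 Viability of HSE-bla HeLa cells is measured with CellTiter-Glo in the wells already used for the reporter read. Compound exposure lasts 5 h at 37 C, and luminescence is read after 30 min at room temperature.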

[5] = qHTS assay for small molecule activators of the heat shock response signaling pathway (AID 743210; active = well fitted activation curve with a large enough effect in the signal ratio in the repeat runs, with a control signal flat, not every such curve was filed as active; the % refers to the signal ratio;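 also: HeLa cells with beta-lactamase reporter driven by heat shock elements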); settings: HeLa HSE-bla reporter, beta-lactamase ratio, 5 h; series mostly up to 62.6 µM
Summary of the method: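 Following overnight attachment, HSE-bla HeLa cells received test compounds for 5 h at 37 C; beta-lactamase activity was then detected via FRET substrate fluorescence.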

[6] = qHTS assay to identify small molecule agonists of the peroxisome proliferator-activated receptor delta (PPARd) signaling pathway - cell viability counter screen (AID 743211); settings: PPARd-bla HEK293H viability, CellTiter-Glo luminescence, 17 h; series mostly up to 62.6 µM; also: nearly all actives have a fitted effect of over 55% in size; also: potency is read from the fitted curve at half-maximal effect
Summary of the method: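 Viability of GeneBLAzer PPARd UAS-bla HEK293H cells was assessed after 17 h compound incubation at 37C, using CellTiter-Glo reagent added after the reporter read and luminescence recorded 30 min later.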

[7] = qHTS assay to identify small molecule antagonists of the peroxisome proliferator-activated receptor delta (PPARd) signaling pathway - cell viability counter screen (AID 743213); settings: PPARd-bla HEK293H viability, CellTiter-Glo luminescence, 17 h; series mostly up to 62 µM; also: nearly all actives have a fitted effect of over 50% in size; also: potency is read from the fitted curve at half-maximal effect
Summary of the method: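 Same-well viability: cells pre-incubated 5 h, dosed with compound plus 300 nM L165041, kept 17 h at 37 C, FRET substrate 2 h RT, then CellTiter-Glo 30 min RT and luminescence.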

[8] = biological target: Bile acid receptor (Homo sapiens) (UniProt Q96RI1); experiment: qHTS assay to identify small molecule antagonists of the farnesoid-X-receptor (FXR) signaling pathway (AID 743217; active = well fitted inhibition curve with a large enough effect in the signal ratio in the repeat runs, not every such curve was filed as active; the % refers to the signal ratio); settings: HEK293T FXR-UAS-bla, beta-lactamase ratio, CDCA-stimulated, 16 h; series mostly up to 62.6 µM
Summary of the method: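 Screen of the Tox21 10K library in quantitative HTS format using FXR-UAS-bla HEK 293T reporter cells. Agonist chenodeoxycholic acid, 50 uM final, added with compounds; 16 h incubation at 37 °C; beta-lactamase FRET fluorescence measured.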

[9] = qHTS assay to identify small molecule agonists of the farnesoid-X-receptor (FXR) signaling pathway - cell viability counter screen (AID 743218); settings: FXR-bla HEK293T viability, CellTiter-Glo luminescence, 16 h; series mostly up to 62.6 µM; also: nearly all actives have a fitted effect of over 45% in size; also: potency is read from the fitted curve at half-maximal effect
Summary of the method: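 Viability of FXR-bla HEK 293T cells is measured by ATP-based CellTiter-Glo luminescence following 16 h compound treatment at 37 C and a prior 2 h room-temperature beta-lactamase substrate step.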

[10] = biological target: Bile acid receptor (Homo sapiens) (UniProt Q96RI1); experiment: qHTS assay to identify small molecule agonists of the farnesoid-X-receptor (FXR) signaling pathway (AID 743220; active = well fitted activation curve with a large enough effect in the signal ratio in the repeat runs, not every such curve was filed as active; the % refers to the signal ratio); settings: HEK293T FXR-UAS-bla, beta-lactamase FRET ratio, 16 h; series mostly up to 62.6 µM
Summary of the method: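 FXR-UAS-bla HEK 293T cells carrying a UAS-driven beta-lactamase reporter were plated for 5 h at 37C/5% CO2, then exposed to DMSO-dissolved Tox21 10K compounds for 16 h at 37C. A LiveBLAzer B/G FRET substrate was loaded for 2 h at room temperature before fluorescence reading.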

[11] = qHTS assay to identify small molecule antagonists of the farnesoid-X-receptor (FXR) signaling pathway - cell viability counter screen (AID 743221; active = well fitted cell-killing curve with a large enough effect in the repeat runs, not every such curve was filed as active; also: nearly all actives have a fitted effect of over 50% in size); settings: FXR-bla HEK293T viability, CellTiter-Glo luminescence, 16 h; series mostly up to 62.6 µM
Summary of the method: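 Quantitative HTS of the Tox21 10K library run in parallel with the beta-lactamase reporter read. HEK 293T cells carrying a UAS-driven bla reporter got compound and 50 uM CDCA (final) for 16 h; ATP-based luminescence followed.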

[12] = biological target: Vitamin D3 receptor (Homo sapiens) (UniProt P11473); experiment: qHTS assay to identify small molecule agonists of the vitamin D receptor (VDR) signaling pathway (AID 743222; calls by dose curve); settings: HEK293T VDR-UAS-bla, beta-lactamase FRET ratio, 16 h; series mostly up to 63.5 µM
Summary of the method: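 Fluorescence from cleaved LiveBLAzer B/G FRET substrate served as readout. VDR-bla cells had been treated 16 h at 37C with test compounds in DMSO, following a 4 h settling period, and substrate was loaded for 2 h at RT.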

[13] = biological target: Peroxisome proliferator-activated receptor gamma (Homo sapiens) (UniProt P37231); experiment: qHTS assay to identify small molecule antagonists of the peroxisome proliferator-activated receptor gamma (PPARg) signaling pathway (AID 743191; calls by dose curve; also: potency is read from the fitted curve at half-maximal effect; nearly all actives have a fitted effect of over 30% in size); settings: HEK293H PPARg-UAS-bla, beta-lactamase ratio, antagonist, 17 h; series mostly up to 62.6 µM
Summary of the method: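 GeneBLAzer PPARg UAS-bla HEK293H cells, 5 h post-plating, exposed to compounds 17 h at 37C. LiveBLAzer B/G FRET substrate added for 1 h at room temperature; beta-lactamase reporter read by fluorescence intensity.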

[14] = biological target: Vitamin D3 receptor (Homo sapiens) (UniProt P11473); experiment: qHTS assay to identify small molecule antagonists of the vitamin D receptor (VDR) signaling pathway (AID 743223; active = well fitted inhibition curve with a large enough effect in the signal ratio in the repeat runs, not every such curve was filed as active; the % refers to the signal ratio); settings: VDR-UAS-bla HEK293T, beta-lactamase FRET ratio, 16 h; series mostly up to 61 µM
Summary of the method: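 Fluorescence from LiveBLAzer B/G FRET substrate, read after 2 h at room temperature, reflects beta-lactamase reporter activity in VDR-bla cells treated 16 h at 37C with compounds and agonist 1alpha,25-dihydroxyvitamin D3 (3 nM final).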

[15] = qHTS assay for small molecule agonists of the antioxidant response element (ARE) signaling pathway (AID 743202; active = well fitted activation curve with a large enough effect in the signal ratio in the repeat runs, not every such curve was filed as active; the % refers to the signal ratio; also: potency is read from the fitted curve at half-maximal effect); settings: HepG2 ARE-bla reporter, beta-lactamase FRET, 16 h; series mostly up to 73.3 µM
Summary of the method: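 HepG2 ARE-bla cells; 16 h treatment at 37 C; FRET-based beta-lactamase fluorescence read after 2 h substrate incubation at room temperature.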

[16] = biological target: Peroxisome proliferator-activated receptor delta (Homo sapiens) (UniProt Q03181); experiment: qHTS assay to identify small molecule agonists of the peroxisome proliferator-activated receptor delta (PPARd) signaling pathway (AID 743212; calls by dose curve); settings: HEK293H PPARd-UAS-bla, beta-lactamase FRET ratio, 17 h; series mostly up to 62.6 µM
Summary of the method: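 Tox21 library screened in GeneBLAzer PPARd UAS-bla HEK293H cells. After compound treatment at 37 C, a FRET-based beta-lactamase substrate was applied for 2 h and fluorescence recorded.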

[17] = biological target: Peroxisome proliferator-activated receptor delta (Homo sapiens) (UniProt Q03181); experiment: qHTS assay to identify small molecule antagonists of the peroxisome proliferator-activated receptor delta (PPARd) signaling pathway (AID 743215; active = well fitted inhibition curve with a large enough effect in the signal ratio in the repeat runs, not every such curve was filed as active; the % refers to the signal ratio;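 also: cells stimulated with agonist L165041 at 300 nM final during compound exposure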); settings: HEK293H PPARd-UAS-bla, beta-lactamase FRET ratio, antagonist, 17 h; series mostly up to 62 µM
Summary of the method: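 Plated HEK293H PPARd-bla cells rested 5 h at 37 C and 5% CO2. Compound, then agonist L165041 at 300 nM final, was added; 17 h at 37 C followed. Substrate loading, 2 h room temperature, fluorescence measured.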

Chain of Vitamin D3 receptor (Homo sapiens) (P11473 whole entry, looked up): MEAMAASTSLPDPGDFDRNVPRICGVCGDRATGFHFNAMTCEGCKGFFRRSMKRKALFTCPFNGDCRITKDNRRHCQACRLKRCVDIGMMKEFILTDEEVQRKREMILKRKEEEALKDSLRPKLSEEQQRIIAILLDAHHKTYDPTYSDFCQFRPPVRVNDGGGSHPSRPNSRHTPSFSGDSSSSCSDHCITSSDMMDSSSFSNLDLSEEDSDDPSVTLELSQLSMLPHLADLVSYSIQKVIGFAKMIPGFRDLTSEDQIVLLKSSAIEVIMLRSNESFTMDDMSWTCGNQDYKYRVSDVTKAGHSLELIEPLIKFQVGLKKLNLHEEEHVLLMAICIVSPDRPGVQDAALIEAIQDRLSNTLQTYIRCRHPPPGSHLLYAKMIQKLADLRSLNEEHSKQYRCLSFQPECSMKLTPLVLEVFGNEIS
Chain of Peroxisome proliferator-activated receptor delta (Homo sapiens) (Q03181 whole entry, looked up): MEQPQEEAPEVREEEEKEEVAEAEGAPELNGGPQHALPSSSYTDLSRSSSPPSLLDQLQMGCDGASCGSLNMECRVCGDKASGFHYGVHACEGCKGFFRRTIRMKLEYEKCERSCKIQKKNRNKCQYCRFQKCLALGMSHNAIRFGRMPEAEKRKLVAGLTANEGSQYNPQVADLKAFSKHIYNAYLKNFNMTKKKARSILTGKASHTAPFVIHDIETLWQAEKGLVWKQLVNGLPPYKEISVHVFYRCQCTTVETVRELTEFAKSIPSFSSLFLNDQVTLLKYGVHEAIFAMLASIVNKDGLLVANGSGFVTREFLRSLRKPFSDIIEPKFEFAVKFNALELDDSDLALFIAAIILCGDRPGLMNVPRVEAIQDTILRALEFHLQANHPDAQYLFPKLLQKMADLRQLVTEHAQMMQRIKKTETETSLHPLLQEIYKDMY
Chain of Bile acid receptor (Homo sapiens) (Q96RI1 whole entry, looked up): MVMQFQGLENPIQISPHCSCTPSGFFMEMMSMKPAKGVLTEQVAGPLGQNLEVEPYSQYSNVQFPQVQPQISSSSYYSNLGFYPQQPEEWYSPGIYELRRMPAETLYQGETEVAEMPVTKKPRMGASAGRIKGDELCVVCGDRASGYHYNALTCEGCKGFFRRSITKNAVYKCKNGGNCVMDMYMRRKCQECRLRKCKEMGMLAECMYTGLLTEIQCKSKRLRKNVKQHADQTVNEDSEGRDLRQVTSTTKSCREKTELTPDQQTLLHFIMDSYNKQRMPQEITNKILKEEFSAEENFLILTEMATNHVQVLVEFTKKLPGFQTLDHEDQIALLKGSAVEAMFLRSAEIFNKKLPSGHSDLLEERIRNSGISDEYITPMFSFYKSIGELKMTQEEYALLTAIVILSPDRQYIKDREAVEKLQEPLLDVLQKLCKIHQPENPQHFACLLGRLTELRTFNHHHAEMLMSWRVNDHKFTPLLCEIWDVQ
Chain of Peroxisome proliferator-activated receptor gamma (Homo sapiens) (P37231 whole entry, looked up): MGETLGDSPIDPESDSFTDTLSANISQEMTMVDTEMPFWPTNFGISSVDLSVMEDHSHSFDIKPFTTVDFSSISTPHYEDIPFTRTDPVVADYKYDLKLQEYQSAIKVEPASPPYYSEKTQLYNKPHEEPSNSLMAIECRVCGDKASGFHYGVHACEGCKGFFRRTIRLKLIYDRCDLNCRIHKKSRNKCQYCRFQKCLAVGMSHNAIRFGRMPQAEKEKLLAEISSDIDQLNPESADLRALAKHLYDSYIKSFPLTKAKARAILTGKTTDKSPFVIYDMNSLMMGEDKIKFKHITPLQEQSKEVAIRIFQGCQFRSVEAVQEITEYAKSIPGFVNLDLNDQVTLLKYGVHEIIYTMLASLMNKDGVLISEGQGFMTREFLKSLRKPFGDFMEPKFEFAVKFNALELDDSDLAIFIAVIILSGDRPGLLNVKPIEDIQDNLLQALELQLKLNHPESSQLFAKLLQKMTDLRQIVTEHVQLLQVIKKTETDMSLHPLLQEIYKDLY

Row | SMILES | Potency [1] | Potency [2] | Potency [3] | Potency [4] | Potency [5] | Potency [6] | Potency [7] | Potency [8] | Potency [9] | Potency [10] | Potency [11] | Potency [12] | Potency [13] | outcome [14] | Potency [15] | Potency [16] | Potency [17]
1 | CCC(C)O (stereo unspecified) | inactive | inactive | inactive | inactive | inactive | inactive | inactive | inactive | inactive | inactive | inactive | inactive | – | – | – | – | –
2 | CCCCCCOC(=O)NC(=N)c1ccc(NCc2nc3cc(C(=O)N(CCC(=O)OCC)c4ccccn4)ccc3n2C)cc1 | – | 13.3 µM (active) | 26.6 µM (active) | – | inactive | 21.1 µM (active) | 23.7 µM (active) | – | 26.6 µM (active) | inactive | – | – | 29.8 µM (active) | inactive | – | – | –
3 | CCC(C)(C)CC | inactive | inactive | inactive | inactive | – | – | 51.3 µM (active) | – | inactive | – | inactive | – | – | – | inactive | – | –
4 | CCCCCCc1ccc(-c2ccc(C#N)cc2)cc1 | inactive | inactive | inactive | inactive | inactive | – | inactive | inactive | – | inactive | inactive | – | – | – | inactive | inactive | –
5 | Cc1ccccc1S(=O)(=O)O | – | inactive | inactive | inactive | inactive | – | inactive | – | inactive | – | inactive | – | – | – | inactive | – | –
6 | C/C=C(/C(=C/C)c1ccc(OC(C)=O)cc1)c1ccc(OC(C)=O)cc1 | – | – | inactive | inactive | – | – | – | – | inactive | – | inactive | inactive | – | – | 13.3 µM (active) | inactive | inactive
